The source of these data is PubChem BioAssay AID624483 (NMMLSC, 2012).

The campaign covered roughly 360,000 compounds. About 11,000 (3.1%) were called active. Not shown: some 2% with an inconclusive outcome. The sample holds actives, similar compounds and a random draw of the others, so the mix is not that of the screen. Cut-off read from the data, not from the text of the source: active = fluorescence intensity above about 16000; inconclusive = no clear call, values can overlap the other calls; inactive = below that.

The nature of the assay: counter-screen for toxin protease inhibitors: compound fluorescence, primary screen, artefact control for toxin protease inhibitor project, biochemical, multiplex microsphere, HTS (AID 624483). The settings on record: compound autofluorescence counterscreen, microsphere flow cytometry; hits give high values. A general note: The purpose of a counterscreen is to sort out artefacts and off-target activity.
Consider `COc1cc(N2CCCC2)c(OC)cc1/C=C(/C#N)c1cccc(Br)c1`, for which the fluorescence intensity was 20000 (active).

`Cc1nc(Nc2ccc(S(=O)(=O)N3CCCC3)cc2)c2nnn(Cc3ccccc3)c2n1`: the fluorescence intensity is 2010 (inactive).

For `CCCCCC(=O)N1CCN(S(=O)(=O)c2ccc3c(c2)OCCCO3)CC1`, the fluorescence intensity is 5990 (inactive).

On to `COc1ccc(S(=O)(=O)N2CCCCC2c2cc(C(=O)NCc3ccc(F)cc3)no2)cc1` (stereo not given), for which the fluorescence intensity is 2840 (inactive).

For `C[C@H](NC(=O)OC(C)(C)C)c1nnc(SCC(=O)Nc2ccc(Br)cc2)o1`, the fluorescence intensity is 16800 (active).

As for `Cc1ccc(CNC(=O)CCNS(=O)(=O)c2ccc(Br)s2)cc1`, the fluorescence intensity was 3440 (inactive).

As for `O=C(Nc1ccccc1C(=O)O)c1ccc(N2C(=O)C3CC=CCC3C2=O)cc1` (stereo not given), the fluorescence intensity is 4170 (inactive).

As to `COc1ccc(NC(=O)CN2C(=O)COc3ccc(S(=O)(=O)N4CCOCC4)cc32)cc1`, the fluorescence intensity was 4800 (inactive).

As to `CCCCCCCCOC1OC(CO)C(O)C(O)C1NC(C)=O` (stereo not given), the fluorescence intensity was 4290 (inactive).

Take `O=C1OCCOC2CCCc3oc(-c4ccccc4)c1c32` (stereo not given): the fluorescence intensity was 5740 (inactive).

Regarding `Cc1ccc(-c2noc(CSc3nnc(-c4ccncc4)n3-c3ccc(F)cc3)n2)cc1`, the fluorescence intensity was 21100 (active).

In the case of `CCOC(=O)[C@]12CCC=C1N(Cc1cccc3ccccc13)C(=O)[C@H](CC(=O)NCc1cccc(C(F)(F)F)c1)C2`, the fluorescence intensity is 4120 (inactive).

With `CCOC(=O)CSc1nnc(CNC(=O)c2ccco2)n1-c1ccc(F)cc1`, the fluorescence intensity is 8100 (inactive).

`O=C(NCc1ccc2c(c1)OCO2)C1CCCN(S(=O)(=O)c2cccs2)C1` (stereo not given): the fluorescence intensity was 5650 (inactive).

In the case of `CCCc1ccc(C(O)c2ncc(-c3cccc(OC)c3)[nH]2)cc1` (stereo not given), the fluorescence intensity is 3420 (inactive).

Take `CNc1nnc(-c2ccco2)s1`: the fluorescence intensity was 4180 (inactive).

Turning to `CNC(=O)CN1C(=O)NC(c2ccccc2)(c2ccccc2)C1=O`, the fluorescence intensity was 4630 (inactive).

As for `CN(C)CCN(Cc1ccccc1)S(=O)(=O)c1csc(C(N)=O)c1`, the fluorescence intensity is 5470 (inactive).

For the compound `COc1ccccc1CNC(=O)c1cc(-c2cc(Cl)ccc2C)n[nH]1`, the fluorescence intensity is 3000 (inactive).

On to `CC(=O)Nc1ccc(CNc2nc(NCCN(C)C)nc3cc(-c4ccccc4)sc23)cc1`, for which the fluorescence intensity was 3970 (inactive).

Consider `O=C(NCC(F)(F)F)Nc1nnc(C(F)(F)F)s1`, for which the fluorescence intensity was 2520 (inactive).

As to `O=C(CC(c1ccccc1)c1ccccc1)NCC(O)c1ccc([N+](=O)[O-])cc1` (stereo not given), the fluorescence intensity was 3190 (inactive).

Consider `O=C1NC[C@H](Cc2ccc(O)cc2)N(C[C@H]2CCCN2C[C@H](Cc2ccccc2)N2C[C@H](Cc3ccccc3)N(CCc3ccccc3)C(=O)C2=O)C1=O`, for which the fluorescence intensity was 5960 (inactive).

Turning to `Cc1ccc(S(=O)(=O)N2CCC(C(=O)OCC(=O)N3CC(=O)Nc4ccccc43)CC2)cc1`, the fluorescence intensity was 23100 (active).

In the case of `CCOC(=O)Cc1csc(NC(=O)CSc2nnc(-c3cccnc3)n2Cc2ccco2)n1`, the fluorescence intensity is 4600 (inactive).

As to `COc1ccc(NC(=O)COC(=O)c2n[nH]c3ccccc23)c(OC)c1`, the fluorescence intensity was 5180 (inactive).

Turning to `COc1ccccc1NC(=O)c1c(Br)cnn1C`, the fluorescence intensity was 2020 (inactive).

Take `Cc1ccc(S(=O)(=O)N2CCN(C(=O)Cn3c(=O)cnc4ccccc43)CC2)c(C)c1`: the fluorescence intensity is 5660 (inactive).

Consider `CCOc1ccc(NC(=O)c2ccc(NC(=O)COC(=O)c3ccc(NC(=O)CC#N)cc3)cc2)cc1`, for which the fluorescence intensity is 4430 (inactive).

Regarding `COc1ccc(CN(Cc2ccco2)S(=O)(=O)c2ccc(S(=O)(=O)N3CCCC3)cc2)cc1`, the fluorescence intensity was 23600 (active).

For `O=C(CNS(=O)(=O)c1ccc(Br)s1)NCc1ccc2c(c1)OCO2`, the fluorescence intensity is 24800 (active).

As for `CCNc1nc(NC(C)C)nc(OCCOC(=O)c2ccccc2)n1`, the fluorescence intensity was 22900 (active).

As for `O=C1c2cccnc2C(Nc2ccc(S(=O)(=O)N3CCCCCC3)cc2)N1Cc1ccccc1` (stereo not given), the fluorescence intensity was 21600 (active).

Consider `CCOC(=O)c1cnc(SCC(=O)Nc2cccc(OC)c2)nc1N`, for which the fluorescence intensity is 24000 (active).

For `CCOC(=O)c1cnc(-n2nc(C)cc2C)nc1NNc1cc(C)nc(-c2ccccc2)n1`, the fluorescence intensity was 7400 (inactive).

As to `CC(=O)c1cccc(-c2cnc3c(NC=O)cc(-c4cccc(C(=O)N(C)C)c4)cn23)c1`, the fluorescence intensity was 4000 (inactive).

Take `CC1C(=O)N(Cc2cn(Cc3ccco3)nn2)CCS(=O)(=O)N1Cc1ccc(-c2cccc(CO)c2)cc1` (stereo not given): the fluorescence intensity is 3680 (inactive).

On to `CS(=O)(=O)N1CCN(c2ccc(C(=O)NC3C4CC5CC(C4)CC3C5)cc2[N+](=O)[O-])CC1` (stereo not given), for which the fluorescence intensity is 17000 (active).

On to `O=C(CN1CCOCC1)Nc1ccccc1`, for which the fluorescence intensity is 4280 (inactive).

As to `c1ccc2cc3[nH]c(CN4CCCCC4)nc3cc2c1`, the fluorescence intensity is 5430 (inactive).

For `O=C1c2ccccc2C(=O)N1c1ccccc1S(=O)C(F)(F)F` (stereo not given), the fluorescence intensity was 2440 (inactive).

Regarding `CC(C)COc1ccc(C(=O)NNC(=O)CCC(=O)c2cccs2)cc1`, the fluorescence intensity was 4110 (inactive).

With `COc1ccccc1N1CCN(C(=O)c2cc(-c3ccc(Cl)c(Cl)c3)on2)CC1`, the fluorescence intensity is 16600 (active).

Regarding `Cc1ccc2nc(-c3ccc(NC(=O)c4cccnc4)cc3)oc2c1`, the fluorescence intensity was 4480 (inactive).

Take `COC(=O)c1ccc(CNC(=O)C2CCC(=O)N(Cc3ccccn3)C2)cc1` (stereo not given): the fluorescence intensity is 4790 (inactive).

For the compound `COC(=O)Nc1ccc(S(=O)(=O)N(C)CC(F)(F)C(F)F)cc1`, the fluorescence intensity is 3990 (inactive).

In the case of `CC(=O)Nc1ccc(NC(=O)C2CCCN(S(=O)(=O)c3ccc(Cl)cc3)C2)cc1` (stereo not given), the fluorescence intensity was 5830 (inactive).

As for `COc1ccccc1-c1cc2nc(NCc3cccc(Cl)c3)ccn2n1`, the fluorescence intensity was 3660 (inactive).

As for `CCc1nc2c(OCCOc3ccc(F)cc3)cccn2c1N(C)C(=O)c1ccccc1F`, the fluorescence intensity was 3010 (inactive).

Regarding `COc1ccc(C)cc1S(=O)(=O)Nc1cccc(Cl)c1Cl`, the fluorescence intensity is 2450 (inactive).

With `N#Cc1c(N)nc2c(c1N)CC(C(F)(F)F)O2` (stereo not given), the fluorescence intensity was 4380 (inactive).

`CCCC(=O)Nc1cccc(NC(=S)NC(=O)C(C)Oc2ccc(Cl)cc2Cl)c1` (stereo not given): the fluorescence intensity was 2030 (inactive).

Take `CN1CCN(c2ccncc2S(=O)(=O)N2CCCC2)CC1`: the fluorescence intensity was 3800 (inactive).

For the compound `CCC(C)(C(=O)Nc1ccccc1C)N(C(=O)CNC(C)=O)c1ccc(C)cc1` (stereo not given), the fluorescence intensity was 2200 (inactive).

On to `CCC(=O)N(Cc1ccccc1)c1ccccn1`, for which the fluorescence intensity was 20800 (active).

Take `CCN1CCN(CCCCOc2ccccc2F)CC1`: the fluorescence intensity is 9580 (inactive).

In the case of `CC1(Oc2cccc(F)c2)CCN(Cc2ccccc2OC(F)F)C1` (stereo not given), the fluorescence intensity is 4130 (inactive).

`CCOC(=O)[C@]12CCC=C1N(CCC1=CCCCC1)C(=O)[C@H](CC(=O)NCc1ccc(C)o1)C2`: the fluorescence intensity is 5770 (inactive).

As for `O=C(Nc1ccc(N2CCN(C(=O)c3ccccc3)CC2)c(Cl)c1)c1ncn[nH]1`, the fluorescence intensity was 4940 (inactive).

On to `Cc1ccc(Cc2c(-c3ccco3)nc3ccc(Cl)cn23)cc1`, for which the fluorescence intensity was 5920 (inactive).

Turning to `Cc1c(Cl)cccc1NC(=S)NCC(O)c1ccccc1` (stereo not given), the fluorescence intensity was 2920 (inactive).

Consider `Cc1ccccc1S(=O)(=O)NC(=O)C1(C)CCN1C(=O)C1(c2ccc(Cl)cc2)CC1` (stereo not given), for which the fluorescence intensity is 4140 (inactive).

As for `CN(C)c1ccc(N/C=C/C(=O)C(F)(F)F)cc1`, the fluorescence intensity is 3470 (inactive).

In the case of `CC1CN(C(=O)c2ccc([N+](=O)[O-])s2)CC(C)O1` (stereo not given), the fluorescence intensity was 6540 (inactive).

As for `CCOc1ccc(C(=O)NCCCN2CCCC2=O)cc1`, the fluorescence intensity is 3040 (inactive).

In the case of `O=C(Nc1ccc2sc3ccccc3c(=O)c2c1)c1ccccc1Cl`, the fluorescence intensity is 2540 (inactive).

For the compound `Cc1c(C(=O)Nc2cccc(S(=O)(=O)N3CCOCC3)c2)oc2ccccc12`, the fluorescence intensity is 2760 (inactive).

As for `N#C/C=C\Oc1ccc(Cl)cc1N`, the fluorescence intensity is 23100 (active).

Take `CCn1c2ccccc2c2cc(NC(=O)COC(=O)c3cc(S(=O)(=O)N4CCCCC4)ccc3Cl)ccc21`: the fluorescence intensity is 1830 (inactive).

As for `COCCCNC(=S)NCCNc1nc2cc(C)c(C)cc2cc1C#N`, the fluorescence intensity was 4720 (inactive).

In the case of `COc1ccc(C(N)c2csc(NC(=O)Nc3cccc(C(F)(F)F)c3)n2)cc1` (stereo not given), the fluorescence intensity is 3490 (inactive).

Consider `Cc1cc(=O)oc2c1ccc1ccccc12`, for which the fluorescence intensity was 3640 (inactive).

`C=CCn1c(COc2cccc3cccnc23)nnc1SCC(=O)OC`: the fluorescence intensity was 21200 (active).

Turning to `CCCC(=O)N1CCC1(C)C(=O)Nc1ccc(-n2cncn2)cc1` (stereo not given), the fluorescence intensity is 4100 (inactive).

Take `O=C1c2ccccc2C(c2nc3ccccc3[nH]2)N1c1ccccc1` (stereo not given): the fluorescence intensity was 6040 (inactive).

As to `CCCCNC(=O)CN1C(=O)NC(Cc2ccccc2)(Cc2ccccc2)C1=O`, the fluorescence intensity is 5690 (inactive).

For the compound `CCc1cc2cc(OC)ccc2nc1SCC(=O)Nc1cc(OC)c(OC)cc1C(=O)O`, the fluorescence intensity is 4520 (inactive).

For `CCOC(=O)c1cc(NC(=O)c2cccnc2)ccn1`, the fluorescence intensity was 3490 (inactive).

Consider `O=C(CC[C@H]1O[C@@H](n2ccc(=O)[nH]c2=O)[C@H](O)[C@@H]1O)N[C@H](Cc1ccccc1)C(=O)NCc1ccco1`, for which the fluorescence intensity was 4020 (inactive).

`COCCNC(=O)C1CCCN(Cc2ccccc2Cl)CC1` (stereo not given): the fluorescence intensity is 3660 (inactive).

Consider `COc1cccc(C(=O)Nc2cc3c(cc2Br)OCCCO3)c1`, for which the fluorescence intensity was 7110 (inactive).

Turning to `CNC(=S)NNC(=O)c1cccn(Cc2ccccc2)c1=O`, the fluorescence intensity is 4620 (inactive).

On to `CC(=O)Nc1ccc(NC(=O)CSc2nnc(COc3ccccc3C)n2CC2CCCO2)cc1` (stereo not given), for which the fluorescence intensity was 3370 (inactive).

On to `CN(C)/C=C/c1c(C#N)c(=O)ncn1Cc1ccccc1`, for which the fluorescence intensity is 22600 (active).

As to `CCCOc1ccc(/C(O)=C2/C(=O)C(=O)N(CCN(C)C)C2c2ccc(OC)c(OC)c2)cc1` (stereo not given), the fluorescence intensity is 4510 (inactive).

`CS(=O)(=O)N1CCN(C(=O)c2cc3ccccc3oc2=O)CC1`: the fluorescence intensity is 20900 (active).

For `COc1ccc(NC(=O)CSc2nc3ccccc3c(=O)n2C)cc1`, the fluorescence intensity is 3680 (inactive).

In the case of `Cc1ccc(S(=O)(=O)N2CC[C@H]3[C@@H](C2)C(=O)C[C@@H](c2ccccc2)N3S(=O)(=O)c2ccc(C)cc2)cc1`, the fluorescence intensity was 6280 (inactive).

For `COc1ccc(C(C)(O)c2nc(-c3ccc(C)c(C)c3)cs2)cc1` (stereo not given), the fluorescence intensity is 3400 (inactive).

Take `Cc1occc1C(=O)NNC(=S)NCC(C)C`: the fluorescence intensity was 16400 (active).

With `Fc1ccccc1OCCCCn1cncn1`, the fluorescence intensity is 5750 (inactive).

For the compound `CN(C)C(=O)c1cccn(Cc2cccc(C(F)(F)F)c2)c1=O`, the fluorescence intensity was 4630 (inactive).

Turning to `Cc1cc(C(=O)N2CCN(c3ccccn3)CC2)c(C)o1`, the fluorescence intensity is 21600 (active).

`CCOc1cc2[nH]c(=S)n(Cc3ccc(C(=O)N4CCN(C)CC4)cc3)c(=O)c2cc1OCC`: the fluorescence intensity is 5670 (inactive).

For `CCCCCCSc1nsc(N)n1`, the fluorescence intensity was 6410 (inactive).
